Eight compounds from PubChem BioAssay (NCI) can be followed below.

Some test systems named below: HT29 colon; SNB-75 CNS; SNB-19 CNS; PC-3 prostate; SK-MEL-5 melanoma; UACC-62 melanoma; LOX IMVI melanoma; SK-MEL-28 melanoma; SK-MEL-2 melanoma; EKVX NSCLC; SN12C renal; UO-31 renal; TK-10 renal; ACHN renal; CAKI-1 renal; A498 renal; CCRF-CEM leukemia; MOLT-4 leukemia; U251 CNS.
Common to all, as to test: NCI-60 one-dose screen, 48 h (100 = growth as untreated, 0 = no growth, -100 = all killed)
What all share (settings): 10 µM unless noted

SMILES strings stand for the structures. The panel holds about 83,000 compounds, 20% with a hit somewhere; the sample as a whole holds those more often.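 In brief: 96-well plates, 48 h treatment, single concentration, percent growth endpoint.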 Unmarked numbers belong to inactive results. The source made the active and inactive calls. How the source made its calls: active means growth percent below 10; inactive means the rest.

Turning to `Cc1cccc(-n2c(C)nc3ccc(N4CCCNC4=O)cc3c2=O)c1`, the growth was 106% in the assay with HT29 colon; 103% in the assay with SNB-75 CNS; 98.2% with SNB-19 CNS; 100% in the assay with PC-3 prostate; 102% with SK-MEL-5 melanoma; 97.3% in the assay with UACC-62 melanoma. Besides, the growth was 97.7% with LOX IMVI melanoma; 112% in the assay with SK-MEL-28 melanoma; 106% with SK-MEL-2 melanoma; 99.5% in the assay with EKVX NSCLC; 98% with SN12C renal; 88.7% in the assay with UO-31 renal. Further, the growth was 104% in the assay with TK-10 renal; 111% with ACHN renal; 99.8% in the assay with CAKI-1 renal; 90.1% in the assay on A498 renal; 106% in the assay with CCRF-CEM leukemia; 110% in the assay on MOLT-4 leukemia.

Turning to `COc1ccc(-c2oc(=O)ccc2-c2cc(OC)c(OC)c(OC)c2)cc1O`, the growth in the assay on HT29 colon is 3.93% (active); in the assay on SNB-75 CNS it was -1.81% (active); with SNB-19 CNS it was 22.9%; in the assay with U251 CNS it was 22.7%; with SK-MEL-5 melanoma, 12.1%; with UACC-62 melanoma it was 21.1%. For the same compound, the growth with LOX IMVI melanoma was 44.4%; with SK-MEL-28 melanoma, 39.3%; in the assay with SK-MEL-2 melanoma, 39.9%; with EKVX NSCLC, 49.5%; in the assay with SN12C renal, 36.8%; with UO-31 renal it was 21.9%. In addition, the growth in the assay on TK-10 renal is 61.6%; with ACHN renal, 56%; with CAKI-1 renal, -11.6% (active); in the assay with A498 renal, -1.78% (active); with CCRF-CEM leukemia it was 4.14% (active).

Consider `O=C1C(Cl)=C(NCCN2CCOCC2)C(=O)c2ncccc21`, for which the growth was -27.6% (active) in the assay on HT29 colon; 88.3% in the assay on SNB-75 CNS; 17.3% in the assay on SNB-19 CNS; 29.6% in the assay on U251 CNS; 38.1% in the assay on PC-3 prostate; -94.1% (active) in the assay with SK-MEL-5 melanoma. The growth in the assay on UACC-62 melanoma is -51.2% (active); in the assay with LOX IMVI melanoma, -57.3% (active); in the assay with SK-MEL-28 melanoma, -84.3% (active); in the assay on SK-MEL-2 melanoma, -23.8% (active); in the assay with EKVX NSCLC, -78.9% (active); with SN12C renal, -69.2% (active). Besides, the growth is -75.7% (active) in the assay on UO-31 renal; 28.3% in the assay on TK-10 renal; -42.5% (active) with ACHN renal; 88.5% with CAKI-1 renal; 74.2% in the assay with A498 renal; 5.23% (active) in the assay with CCRF-CEM leukemia.

Regarding `CN(CCC#N)c1ccc(/C=C2\NC(=O)NC2=O)cc1`, the growth in the assay on HT29 colon was 82.4%; with SNB-75 CNS, 102%; with SNB-19 CNS, 102%; in the assay with U251 CNS, 112%; with PC-3 prostate, 94.8%; with SK-MEL-5 melanoma, 102%. In addition, the growth in the assay with UACC-62 melanoma is 91.1%; in the assay on LOX IMVI melanoma, 87.9%; with SK-MEL-28 melanoma it was 109%; in the assay on SK-MEL-2 melanoma, 100%; with EKVX NSCLC, 79.3%; in the assay with SN12C renal, 98.6%. Further, the growth in the assay on UO-31 renal is 84.4%; in the assay on TK-10 renal, 93.5%; in the assay with ACHN renal, 97.9%; with CAKI-1 renal, 82.8%; in the assay on A498 renal, 89.3%; in the assay with CCRF-CEM leukemia, 107%. Besides, in the assay on MOLT-4 leukemia, the growth is 92%.

In the case of `COC(=O)/C(CCC=C(C)C)=C1\[C@@H](OC(C)=O)C[C@@]2(C)[C@H]1CC(=O)[C@H]1[C@@]3(C)CCC(N4CCCC4)[C@@H](C)[C@@H]3CC[C@@]12C` (stereo partly drawn), the growth in the assay on HT29 colon was 68.2%; with SNB-75 CNS, 99.2%; with SNB-19 CNS, 107%; in the assay on U251 CNS it was 101%; in the assay on PC-3 prostate it was 89.1%; with SK-MEL-5 melanoma it was 99.2%. For the same compound, the growth is 97.6% with UACC-62 melanoma; 101% in the assay with LOX IMVI melanoma; 93.6% in the assay on SK-MEL-28 melanoma; 105% with SK-MEL-2 melanoma; 91.9% in the assay on EKVX NSCLC; 89% in the assay with SN12C renal. Moreover, the growth in the assay with UO-31 renal is 70.2%; with TK-10 renal, 102%; in the assay on ACHN renal, 104%; in the assay with CAKI-1 renal, 106%; in the assay on A498 renal it was 105%; in the assay on CCRF-CEM leukemia, 78.2%. For the same compound, in the assay with MOLT-4 leukemia, the growth is 9.72% (active).

For `Cc1c(Cl)cccc1C(=O)Nc1nc2c(s1)CN(C(=O)Nc1cccc(C(F)(F)F)c1)CC2`, the growth was 1.39% (active) in the assay with HT29 colon; 6.15% (active) in the assay with SNB-75 CNS; 36.7% in the assay with SNB-19 CNS; 22.2% in the assay with U251 CNS; 6.43% (active) in the assay on PC-3 prostate; 2.35% (active) in the assay on SK-MEL-5 melanoma. Besides, the growth is 27.8% in the assay with UACC-62 melanoma; 18.9% with LOX IMVI melanoma; 44.4% in the assay with SK-MEL-28 melanoma; 37.4% in the assay on SK-MEL-2 melanoma; 46% in the assay on EKVX NSCLC; 26% in the assay with SN12C renal. For the same compound, the growth was 27.8% in the assay on UO-31 renal; 50.9% with TK-10 renal; 18.3% in the assay on ACHN renal; 15.9% in the assay with CAKI-1 renal; -10.2% (active) in the assay on A498 renal; 16.7% in the assay with CCRF-CEM leukemia. In addition, the growth in the assay on MOLT-4 leukemia is 15.9%.

For `N=c1c2c(=N)n3c(nc2nc2n1-c1ccccc1Sc1ccccc1-2)sc1cc(Cl)ccc13`, the growth in the assay with HT29 colon was 26.4%; in the assay on SNB-75 CNS, 53.4%; with SNB-19 CNS, 30.7%; in the assay with U251 CNS it was 9.17% (active); in the assay with PC-3 prostate, 19.4%; in the assay with SK-MEL-5 melanoma it was -12.8% (active). Moreover, the growth in the assay with UACC-62 melanoma was 13.8%; in the assay on LOX IMVI melanoma, 13.5%; in the assay with SK-MEL-28 melanoma, 25%; in the assay with SK-MEL-2 melanoma it was -2.45% (active); in the assay with EKVX NSCLC, 13.8%; with SN12C renal it was 25%. Moreover, the growth with UO-31 renal is 7.88% (active); with TK-10 renal, 33.6%; in the assay with ACHN renal it was 18.2%; with CAKI-1 renal, 8.56% (active); in the assay with A498 renal, 0.653% (active); with CCRF-CEM leukemia it was 37.7%. In addition, the growth with MOLT-4 leukemia is 48.4%.

On to `CCOC(=O)c1c(NC(=O)c2ccc(OC)cc2)sc2c(CN(C)C)c(O)ccc12`, for which the growth was 13.9% in the assay on HT29 colon; 67.7% with SNB-75 CNS; 89% in the assay on SNB-19 CNS; 79.5% in the assay with U251 CNS; 78.9% with PC-3 prostate; 81.3% with SK-MEL-5 melanoma. Besides, the growth in the assay on UACC-62 melanoma is 95.7%; in the assay with LOX IMVI melanoma, 61.3%; in the assay on SK-MEL-28 melanoma it was -30.4% (active); with SK-MEL-2 melanoma, 105%; in the assay with EKVX NSCLC it was 95.9%; in the assay on SN12C renal, 77.5%. Moreover, the growth in the assay on UO-31 renal was 88.8%; in the assay with TK-10 renal, 94.4%; in the assay with ACHN renal, 6.26% (active); in the assay with CAKI-1 renal, 72.3%; with A498 renal, 68.9%; in the assay on CCRF-CEM leukemia, 56.6%. For the same compound, the growth in the assay on MOLT-4 leukemia was 61.2%.
